# Only some compounds are listed: those with a hit (about 15% of all), similar ones and a draw of the others.
# Pf growth 48h: inhibits P. falciparum growth in the first generation, 48 h. P. falciparum luciferase growth in erythrocytes, 48 h. Potency, µM (titrated, usually from 28.7 µM), for inactives: at the highest dose activity change, negative = inhibition, usual class: inhibitors. 5.9% of 310,000 active. AID 504832; also: potency is read from the fitted curve at half-maximal effect; % is scaled to controls: 0 for no effect and ±100 for the full control effect
#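 Cell-based growth assay: transgenic P. falciparum expressing firefly luciferase, cultured in red cells within RPMI 1640 containing 0.5% w/v Albumax, 24 mM bicarbonate and gentamycin. A drop in luciferase activity indicates inhibition.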
# Sm TGR inh: inhibitors of Schistosoma mansoni thioredoxin glutathione reductase; Q962Y6; purified TGR, DTNB reduction, TNB absorbance 405 nm; Potency, µM (titrated, usually from 114 µM), without a hit: at the top dose activity change, negative = inhibition, hits mostly inhibitors; 3% of 360,000 active; AID 485364; also: potency is read from the fitted curve at half-maximal effect; % is scaled to controls: 0 for no effect and ±100 for the full control effect; nearly all actives have a fitted effect of over 60% in size
#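 TGR 20 nM + NADPH 100 uM (dispensed conc.), cpd preinc 15 min RT; start with NADPH (500 uM addition) then DTNB (15 mM addition). Kinetic TNB absorbance, 405 nm filter. Four-parameter Hill fit across titration.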
# HCMV inh: inhibitors of human cytomegalovirus; HFF cells, HCMV-luciferase reporter, 72 h; stronger effect = lower value; 4.5% of 410,000 active; activity change, negative = inhibition, % at 57.5 µM; in the data active = activity change below about -60%; inconclusive = no clear call, values can overlap the other calls; inactive = above about -39%; also: % is scaled to controls: 0 for no effect and ±100 for the full control effect
#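 Luciferase read-out from HCMV-luciferase-infected HFFs (MOI 1 PFU/cell) 72 h post infection at 37C; compounds added after 16 h cell attachment; activity normalized between buffer-only basal and Salinomycin (10uM) inhibitor controls.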
# HCV inhibitor: inhibitors of hepatitis C virus infection. 3.4% of 340,000 active. Potency, µM (top dose mostly 41.8 µM), for the others: top-dose activity change, negative = inhibition, usual class: inhibitors. Huh7.5.1 HCVcc-Cre infection, luciferase reporter, 44 h; also: potency is read from the fitted curve at half-maximal effect; % is scaled to controls: 0 for no effect and ±100 for the full control effect
#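 Infectious HCV cell culture screen: compound-treated cells (1,000/well, pre-plated 4 h) are infected with HCVcc-Cre at roughly 0.5 moi and grown 44 h. Infection is quantified by luciferase signal after 15 min substrate incubation at room temperature.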
# SARS PLP yeast: blocks SARS-CoV papain-like protease in a yeast assay; S. cerevisiae expressing SARS-CoV PLpro, growth rescue; Potency, µM (highest dose often 32.9 µM), inactives show at the top dose activity, positive = growth rescue, actives largely listed as activators; 0.19% of 330,000 active; AID 485353; calls by dose curve; also: potency is read from the fitted curve at half-maximal effect; 0% is about no effect; nearly all actives have a fitted effect of over 55% in size
# Pf growth 96h: P. falciparum growth inhibition at 96 hour, primary screen for plastid delayed-death inhibitors; P. falciparum luciferase reporter growth, 96 h; Potency, µM (highest dose often 28.7 µM), for inactives: at the top dose activity change, negative = inhibition, usual class: inhibitors; 6.9% of 320,000 active; AID 504834; also: potency is read from the fitted curve at half-maximal effect; % is scaled to controls: 0 for no effect and ±100 for the full control effect
#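 Luminescence readout: decreased luciferase signal marks inhibited growth of reporter-expressing P. falciparum in infected red cells (2% hematocrit, 0.05% parasitemia final), exposed to compound two generations (96 h, 37 C, 5% CO2).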
# Numbers without * were called inactive; ? = inconclusive; / = no result shown; [ ] = another dose, or the depositor's remark. Unless noted, calls follow the shape of the dose curve; as a rule, active = well fitted curve in the direction sought with a large enough effect; inconclusive = small, poorly fitted or top-dose-only effect, or another doubt; inactive = no such curve, though single readings can be large; an effect the other way counts as inactive or inconclusive.
SMILES,Pf growth 48h,Sm TGR inh,HCMV inh,HCV inhibitor,SARS PLP yeast,Pf growth 96h
C=C(C)CN1CCN(S(=O)(=O)c2ccc(C)c(N(C)S(=O)(=O)c3ccc(C)cc3)c2C)CC1,10µM*,-5%,-73*,?,-7%,-18%
O=C(Cc1n[nH]c(=O)[nH]c1=O)N/N=C/c1c(O)ccc2ccccc12,?,0%,2,-1%,4%,?
CCOC(=O)c1c(-c2ccc(C)o2)csc1NC(=O)CSc1nnc(C)s1,12µM*,?,-10,?,-6%,169%
CCC1CO/C(=C(\C(Cl)=C(Cl)Cl)[N+](=O)[O-])N1Cc1ccc(Cl)nc1 (stereo unspecified),/,0%,-16,15%,1%,5%
CCCCn1c(SCC(=O)Nc2ccccc2C(F)(F)F)nc2ccsc2c1=O,0%,-25%,-6,-9%,-15%,12µM*
CCN(CC)C(=O)CSc1nc2cc3c(cc2c(=O)n1Cc1ccco1)OCO3,-34%,-1%,17,10µM*,-1%,8%
COc1ccc(CCC(=O)Nc2nnc(C(F)(F)F)s2)cc1,?,?,-12,7%,14%,15µM*
Cc1ccc(CCNC(=O)CS(=O)Cc2nc(-c3ccccc3F)oc2C)cc1 (stereo unspecified),20%,?,?,-6%,1%,17%
CC1(C)CC(=O)C=C(NCCN2CCN(C(=S)NC3CCCCC3)CC2)C1,-7%,-1%,-28,18%,1%,-16%
Cc1nn(C(C)(C)C)c(C)c1/C=N/OC(=O)Nc1ccc(Cl)c(Cl)c1,39%,-2%,-61*,-27%,-1%,116%
CC(C)c1ccc2[nH]c(O)c(N=NC(=O)c3cccc(S(=O)(=O)Nc4ccccc4Cl)c3)c2c1,-19%,0%,-26,3%,15%,-12%
CCNC(=O)C1(C)CCCN(Cc2noc(-c3c(C)noc3C)n2)C1 (stereo unspecified),/,/,-11,/,/,/
O=C(Nc1cccc(Cl)c1)Nc1cc(S(=O)(=O)N2CCCCC2)ccc1Cl,?,-1%,-99*,11µM*,-11%,2.9µM*
CC12CCC(=O)N1C(C(=O)Nc1nnc(SCc3ccccc3F)s1)CS2 (stereo unspecified),-1%,5%,20,17%,-7%,33%
O=C(NCc1ccccc1Cl)c1cnc2sc(N3CCCCC3)nn2c1=O,/,2%,-4,/,/,/
COCCn1c(SCC(=O)NC2CCCC2)nc2ccccc2c1=O,17%,5%,-100*,13%,1%,-16%
COc1ccc(C(C(=O)NC2CCCCC2)N(C(=O)CCl)c2ccc(C)cc2)cc1 (stereo unspecified),-8%,4%,-99*,0.56µM*,10%,67%
COC(=O)c1[nH]c2ccc(C)cc2c1NC(=O)CCN1CCN(Cc2ccc3c(c2)OCO3)CC1,?,-17%,-39,20µM*,7%,8.3µM*
CC(/C=C/c1ccco1)=N/NC(=O)c1ccc(C)nc1,-6%,45µM*,52,12%,0%,0%
COc1ccc(N(CC(=O)Nc2ccccc2C(=O)NCC(C)C)S(C)(=O)=O)cc1,-13%,-2%,-8,1%,16%,-6%
Cc1cc(C)cc(NC(=S)NCCc2ccc(S(N)(=O)=O)cc2)c1,-8%,-32%,50,-2%,-9%,1.7µM*
COc1ccc(CCNC(=O)COC(=O)c2cc(OC)c(OC)cc2OC)cc1OC,0%,-24%,-28,-6%,0%,-4%
Cc1cc(C)cc(N(C(=O)c2snc(C(N)=O)c2N)C(C(=O)NCC2CCCO2)c2ccc(C)o2)c1 (stereo unspecified),?,-13%,-3,?,-2%,?
COc1cc2c(cc1OC)CN(c1ccc(-c3ccccc3OC)nn1)CC2,5.2µM*,-4%,/,?,-3%,6%[5.75 µM]
CCCOc1ccc2[nH]cc(C(=O)O)c(=O)c2c1,9%,-1%,12,12%,-4%,15µM*
COc1ccc(/C=C2\SC(=S)N(CCC(=O)Nc3ccccc3C(=O)O)C2=O)cc1,/,-8%,-28,25%,-1%,23%
O=C(NC1CCCCC1)C(c1ccccc1)N(C(=O)c1cccs1)c1ccc2c(c1)OCO2 (stereo unspecified),?,1%,-39,2%,-2%,?

# Source: PubChem BioAssay
